These results are taken from PubChem BioAssay.

Activity calls are given as the source filed them.

Assay [1] can be described thus: small molecules captured by biotinylated probe aFSTL3 – biochemical, small-molecule microarray, fluorescence 635/667, stem cell growth factor project, primary screen (AID 1064).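 Further: measures binding of the biotinylated anti-FSTL3 antibody to printed compounds.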 The conditions noted are these: higher = more signal.
The nature of assay [2]: binders from COS7 lysate, DM2A8 probe, primary screen, torsin A project, cell lysate, small-molecule microarray, fluorescence 635/667 (AID 1065). The conditions noted are these: higher = more signal, COS7 lysate expressing mutant human TOR1A.
Assay [3] in a line: small molecules captured by biotinylated probe aFGF2 – biochemical, small-molecule microarray, fluorescence 635/667, stem cell growth factor project, primary screen (AID 1067).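 Further: measures binding of biotinylated aFGF2 protein to printed compounds on slides; z-score merges feature fluorescence and signal-to-noise across triplicate slides.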 The settings on record: higher = more signal.
Assay [4] can be described thus: small molecules captured by biotinylated probe aFGF10 – biochemical, small-molecule microarray, fluorescence 635/667, stem cell growth factor project, primary screen (AID 1071).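 Further: score merges 667 nm spot intensity and signal to noise from triplicate slides.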 The conditions noted are these: higher = more signal.
Assay [5] deals with Neurogenic locus notch homolog protein 2 (Homo sapiens) (UniProt Q04721). As to the kind of experiment: small molecules binding Notch2 protein – biochemical, small-molecule microarray, 635 nm fluorescence, stem cell growth factors, primary screen (AID 1073). The conditions noted are these: higher = more signal.
Sequence of Neurogenic locus notch homolog protein 2 (Homo sapiens) (Q04721 whole entry, looked up, canonical isoform): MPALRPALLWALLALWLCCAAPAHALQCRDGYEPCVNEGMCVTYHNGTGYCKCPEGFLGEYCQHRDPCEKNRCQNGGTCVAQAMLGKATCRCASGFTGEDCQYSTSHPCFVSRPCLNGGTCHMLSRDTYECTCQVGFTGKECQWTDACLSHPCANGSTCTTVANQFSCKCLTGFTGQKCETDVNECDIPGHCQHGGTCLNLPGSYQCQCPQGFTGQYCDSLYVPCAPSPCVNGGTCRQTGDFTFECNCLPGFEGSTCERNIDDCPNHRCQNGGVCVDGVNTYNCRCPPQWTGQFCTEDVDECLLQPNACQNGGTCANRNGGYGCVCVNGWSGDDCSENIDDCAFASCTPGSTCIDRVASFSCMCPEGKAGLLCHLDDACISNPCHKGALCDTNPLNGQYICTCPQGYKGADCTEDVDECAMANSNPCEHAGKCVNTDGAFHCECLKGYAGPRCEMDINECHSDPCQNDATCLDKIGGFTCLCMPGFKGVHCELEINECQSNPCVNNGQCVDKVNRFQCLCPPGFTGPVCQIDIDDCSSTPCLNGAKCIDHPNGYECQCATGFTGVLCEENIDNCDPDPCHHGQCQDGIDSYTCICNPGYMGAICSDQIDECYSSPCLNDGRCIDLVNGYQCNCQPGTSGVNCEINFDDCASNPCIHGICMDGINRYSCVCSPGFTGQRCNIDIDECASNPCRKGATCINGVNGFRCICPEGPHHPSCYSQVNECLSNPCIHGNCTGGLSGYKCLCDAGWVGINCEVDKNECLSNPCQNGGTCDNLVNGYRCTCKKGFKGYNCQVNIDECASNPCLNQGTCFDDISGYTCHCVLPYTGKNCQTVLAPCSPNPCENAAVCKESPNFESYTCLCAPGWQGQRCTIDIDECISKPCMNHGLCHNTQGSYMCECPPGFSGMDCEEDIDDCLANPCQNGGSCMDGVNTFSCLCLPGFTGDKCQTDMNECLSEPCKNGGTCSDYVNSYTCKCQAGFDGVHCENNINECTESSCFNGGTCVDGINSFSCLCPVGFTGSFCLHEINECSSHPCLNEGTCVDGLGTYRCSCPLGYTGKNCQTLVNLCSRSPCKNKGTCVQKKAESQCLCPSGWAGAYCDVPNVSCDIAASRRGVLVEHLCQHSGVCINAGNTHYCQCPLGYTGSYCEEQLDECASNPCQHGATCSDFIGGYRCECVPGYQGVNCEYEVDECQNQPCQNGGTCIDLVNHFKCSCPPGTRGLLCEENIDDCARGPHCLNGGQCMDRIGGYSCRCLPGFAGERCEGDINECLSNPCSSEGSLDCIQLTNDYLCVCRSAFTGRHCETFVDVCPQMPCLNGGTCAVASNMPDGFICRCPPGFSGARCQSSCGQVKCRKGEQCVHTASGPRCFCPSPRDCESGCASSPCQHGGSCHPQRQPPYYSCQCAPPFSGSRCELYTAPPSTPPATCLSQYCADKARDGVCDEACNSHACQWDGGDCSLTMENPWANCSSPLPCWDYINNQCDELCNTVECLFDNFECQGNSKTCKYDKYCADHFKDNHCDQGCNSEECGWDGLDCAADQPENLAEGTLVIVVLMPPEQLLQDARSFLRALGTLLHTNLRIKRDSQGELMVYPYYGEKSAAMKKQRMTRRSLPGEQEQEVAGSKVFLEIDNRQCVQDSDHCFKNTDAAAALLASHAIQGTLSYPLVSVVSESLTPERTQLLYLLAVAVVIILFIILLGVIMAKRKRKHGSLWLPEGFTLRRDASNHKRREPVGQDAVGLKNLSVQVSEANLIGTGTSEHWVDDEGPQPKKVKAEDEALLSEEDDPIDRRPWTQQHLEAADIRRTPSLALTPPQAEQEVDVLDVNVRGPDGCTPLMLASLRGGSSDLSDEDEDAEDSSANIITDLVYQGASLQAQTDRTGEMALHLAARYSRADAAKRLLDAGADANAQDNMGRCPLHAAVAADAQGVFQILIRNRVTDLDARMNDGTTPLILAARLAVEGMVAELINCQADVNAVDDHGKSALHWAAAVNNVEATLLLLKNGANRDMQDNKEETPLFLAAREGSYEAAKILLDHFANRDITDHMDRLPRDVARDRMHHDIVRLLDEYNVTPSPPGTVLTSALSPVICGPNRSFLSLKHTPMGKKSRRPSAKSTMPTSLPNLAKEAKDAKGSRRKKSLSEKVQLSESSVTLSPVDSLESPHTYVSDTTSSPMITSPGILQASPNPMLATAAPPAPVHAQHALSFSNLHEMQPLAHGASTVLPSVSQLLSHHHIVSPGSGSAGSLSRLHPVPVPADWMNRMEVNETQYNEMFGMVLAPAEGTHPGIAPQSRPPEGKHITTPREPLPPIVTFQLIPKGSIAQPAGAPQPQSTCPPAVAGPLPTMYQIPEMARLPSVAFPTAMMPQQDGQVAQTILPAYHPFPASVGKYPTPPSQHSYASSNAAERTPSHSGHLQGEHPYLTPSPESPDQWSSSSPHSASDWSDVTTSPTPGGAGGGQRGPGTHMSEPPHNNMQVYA
Assay [6] concerns the target Pro-neuregulin-1, membrane-bound isoform (Homo sapiens) (UniProt Q02297). As to the kind of experiment: small molecules binding neuregulin-1 protein – biochemical, small-molecule microarray, fluorescence 635/667, psychiatric disease protein project, primary screen (AID 1075).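 Further: score combines 667 nm spot fluorescence with signal to noise.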 The conditions noted are these: NRG1 binding, 635 nm fluorescence, higher = more signal.
Assay [7] has as its system Neuregulin-1 EGF-like domain. The assay can be described thus: small molecules binding NRG1 EGF domain – biochemical, small-molecule microarray, 635 nm fluorescence, primary screen (AID 1081).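 Further: binding of the protein to compounds printed on small-molecule microarray slides.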 The settings on record: higher = more signal.
A short description of assay [8]: FRG1 expression reporter modulators in myotubes – cell-based, C2C12 myotubes, firefly/Renilla luciferase, luminescence, FRG1 inhibition for FSHD, primary screen (AID 1084). The conditions noted are these: FRG1 promoter luciferase, higher = more signal, called active from +8 up or from −8 down.
Assay [9] is described as follows: small molecules captured by biotinylated probe aFST – biochemical, small-molecule microarray, fluorescence 635/667, stem cell growth factor project, primary screen (AID 1086).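 Further: score merges 667 nm fluorescence with signal-to-noise of each printed compound spot.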 The conditions noted are these: higher = more signal.
Assay [10] in a line: binders of probe aHhip on microarray, primary screen, stem cell growth factor project, biochemical, small-molecule microarray, fluorescence 635/667 (AID 1087).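 Further: score merges spot fluorescence at 667nm with spot signal to noise ratio.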 The conditions noted are these: higher = more signal.
The subject of assay [11] is PRMT1 (protein arginine N-methyltransferase 1). The assay can be described thus: small molecules binding arginine methyltransferase PRMT1 – biochemical, small-molecule microarray, 635 nm fluorescence, primary screen (AID 1088).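 Further: binding of Prmt1 protein to compounds spotted on small-molecule microarray slides.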 The conditions noted are these: higher = more signal.
Assay [12] can be described thus: growth effects on S. cerevisiae YJM789 – YJM789 clinical isolate, OD600, 24 h, basal, primary screen (AID 1089).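 Further: growth of clinical yeast isolate S. cerevisiae YJM 789 seeded 1000 cells per well; test concentration not given here.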 The settings on record: higher = more signal, called active from +8 up or from −8 down.
The nature of assay [13]: S. pombe growth modifiers, basal conditions – strain 972, OD600, 24 h, no modulator, primary screen (AID 1090).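 Further: basal condition with compound alone and no growth modifier present; test concentration not given here.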 The settings on record: S. pombe 972 growth, higher = more signal, called active from +8 up or from −8 down.
Assay [14] can be described thus: budding yeast growth modifiers under rapamycin – strain BY4716, OD600, 96 h, primary screen (AID 1091). Further: test concentration not given here. The conditions noted are these: S. cerevisiae BY4716 + rapamycin, higher = more signal, called active from +8 up or from −8 down.
Assay [15] has as its target Torsin-1A-interacting protein 2 (Homo sapiens) (UniProt Q8NFQ8). The assay can be described thus: small molecules binding lysate-expressed LULL1 – cell lysate, human LULL1 lysate, 635/667 nm fluorescence, primary screen (AID 1092).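 Further: probe is lysate of COS7 cells overexpressing human LULL1; score merges per-feature 667 nm fluorescence with signal-to-noise.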 The settings on record: small-molecule microarray, hLULL1 lysate binding, 635 nm fluorescence; higher = more signal.
Assay [16] in a line: optical density change of DRC41 E. coli – strain DRC41, OD650, 24 h, E. coli filamentation project, primary screen (AID 1093).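 Further: MC1000 strain lacking acrAB efflux and sulA so SOS filamentation is blocked; test concentration not given here.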 The settings on record: E. coli DRC41 growth, higher = more signal, called active from +8 up or from −8 down.
The nature of assay [17]: probe aLefty2 binding to arrayed compounds – biochemical, biotinylated probe, 635/667 nm fluorescence, primary screen (AID 1094).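 Further: score merges spot fluorescence near 667 nm with spot signal-to-noise ratio.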 The conditions noted are these: small-molecule microarray, higher = more signal.
Assay [18] concerns Noggin (protein binding on small-molecule microarray). As to the kind of experiment: small molecules binding Noggin protein – biochemical, 635/667 nm fluorescence, primary screen (AID 1095).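 Further: score merges 667 nm feature fluorescence with signal to noise over triplicate slides.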 The conditions noted are these: 635 nm fluorescence, higher = more signal.
Assay [19] has as its target Neurogenic locus notch homolog protein 3 (Homo sapiens) (UniProt Q9UM47). The assay can be described thus: small molecules binding NOTCH3 protein – biochemical, 635/667 nm fluorescence, primary screen (AID 1096). The settings on record: small-molecule microarray, 635 nm fluorescence, higher = more signal.
The nature of assay [20]: probe aEGFR binding to arrayed compounds – biochemical, biotinylated probe, 635/667 nm fluorescence, primary screen (AID 1097).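 Further: probe is a biotinylated anti-EGFR antibody binding compounds printed on slides; score combines fluorescence near 667 nm and signal to noise of each spot.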 The conditions noted are these: small-molecule microarray, higher = more signal.

Sequence of Neurogenic locus notch homolog protein 3 (Homo sapiens) (Q9UM47 whole entry, looked up): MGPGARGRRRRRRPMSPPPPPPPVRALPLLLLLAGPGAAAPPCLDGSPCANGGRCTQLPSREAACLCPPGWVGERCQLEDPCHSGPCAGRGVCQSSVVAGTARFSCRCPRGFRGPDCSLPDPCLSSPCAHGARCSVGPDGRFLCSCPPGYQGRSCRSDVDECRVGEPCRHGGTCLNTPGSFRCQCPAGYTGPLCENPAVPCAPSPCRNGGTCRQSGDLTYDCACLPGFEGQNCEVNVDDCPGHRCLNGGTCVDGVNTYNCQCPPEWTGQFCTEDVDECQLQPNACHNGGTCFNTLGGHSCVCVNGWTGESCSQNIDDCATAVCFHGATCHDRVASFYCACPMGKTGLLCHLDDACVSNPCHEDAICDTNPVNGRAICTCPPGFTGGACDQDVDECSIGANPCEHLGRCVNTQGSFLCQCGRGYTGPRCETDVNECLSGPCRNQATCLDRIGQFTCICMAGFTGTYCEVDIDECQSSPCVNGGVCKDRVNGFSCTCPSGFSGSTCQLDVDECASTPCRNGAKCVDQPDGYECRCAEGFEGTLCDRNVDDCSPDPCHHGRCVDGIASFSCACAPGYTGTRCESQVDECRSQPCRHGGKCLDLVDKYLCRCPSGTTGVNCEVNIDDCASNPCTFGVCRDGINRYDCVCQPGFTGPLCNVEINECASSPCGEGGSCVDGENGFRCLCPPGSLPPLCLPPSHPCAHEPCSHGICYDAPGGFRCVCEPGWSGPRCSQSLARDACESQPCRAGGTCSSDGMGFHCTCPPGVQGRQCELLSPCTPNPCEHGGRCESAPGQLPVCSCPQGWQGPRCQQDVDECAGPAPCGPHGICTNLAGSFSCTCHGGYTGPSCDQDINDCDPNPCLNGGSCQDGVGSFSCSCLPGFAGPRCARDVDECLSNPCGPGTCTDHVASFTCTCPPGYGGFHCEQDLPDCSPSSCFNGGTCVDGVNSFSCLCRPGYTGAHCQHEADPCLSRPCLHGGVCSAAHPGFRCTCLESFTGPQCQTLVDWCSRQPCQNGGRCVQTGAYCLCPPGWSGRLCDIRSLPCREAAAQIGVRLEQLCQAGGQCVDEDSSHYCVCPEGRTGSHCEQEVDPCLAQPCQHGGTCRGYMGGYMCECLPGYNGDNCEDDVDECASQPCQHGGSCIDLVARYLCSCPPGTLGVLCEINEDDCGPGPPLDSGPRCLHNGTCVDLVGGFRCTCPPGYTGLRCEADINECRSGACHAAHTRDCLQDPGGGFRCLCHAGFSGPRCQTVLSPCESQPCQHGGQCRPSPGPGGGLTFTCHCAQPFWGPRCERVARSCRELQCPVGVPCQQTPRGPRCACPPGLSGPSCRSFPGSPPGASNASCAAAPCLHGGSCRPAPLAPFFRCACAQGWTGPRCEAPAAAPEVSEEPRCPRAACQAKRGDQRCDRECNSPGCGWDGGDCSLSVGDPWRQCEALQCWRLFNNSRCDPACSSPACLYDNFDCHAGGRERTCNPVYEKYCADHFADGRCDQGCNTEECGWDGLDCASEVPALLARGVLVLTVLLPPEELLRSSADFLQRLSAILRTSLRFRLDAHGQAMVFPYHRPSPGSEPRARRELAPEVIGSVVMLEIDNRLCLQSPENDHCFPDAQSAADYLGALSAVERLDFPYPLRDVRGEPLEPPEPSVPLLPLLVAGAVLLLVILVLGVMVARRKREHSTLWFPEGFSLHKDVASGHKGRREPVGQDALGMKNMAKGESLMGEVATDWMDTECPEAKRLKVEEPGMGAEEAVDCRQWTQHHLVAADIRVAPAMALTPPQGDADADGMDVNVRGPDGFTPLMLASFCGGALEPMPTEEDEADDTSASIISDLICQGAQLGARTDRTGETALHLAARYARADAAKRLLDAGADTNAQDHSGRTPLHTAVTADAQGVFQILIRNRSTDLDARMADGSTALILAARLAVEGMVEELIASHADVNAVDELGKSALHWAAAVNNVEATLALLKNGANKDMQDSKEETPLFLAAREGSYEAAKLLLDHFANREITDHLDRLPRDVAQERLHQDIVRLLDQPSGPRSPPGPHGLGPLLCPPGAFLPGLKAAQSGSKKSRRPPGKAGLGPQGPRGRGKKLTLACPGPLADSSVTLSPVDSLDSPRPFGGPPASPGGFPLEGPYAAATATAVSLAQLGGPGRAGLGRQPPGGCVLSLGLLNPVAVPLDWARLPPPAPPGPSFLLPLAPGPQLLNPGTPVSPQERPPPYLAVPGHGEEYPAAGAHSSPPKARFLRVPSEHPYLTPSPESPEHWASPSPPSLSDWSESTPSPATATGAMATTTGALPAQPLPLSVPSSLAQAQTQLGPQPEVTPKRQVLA

Turning to `COc1ccc([C@H]2OC[C@@H]3C[C@@H](Cc4ccccc4)C(=O)N32)cc1`, the composite z-score in [1] is -0.446; in assay [2] it was 0.466; in [3], 0.0216; in [4], 0.526; in assay [5], 0.426; in [6], -0.103. Also, the composite z-score in [7] is 1.11; in assay [9] it was 0.357; in assay [10], 0.115; in assay [11] it was 0.758; in assay [15], 0.0239; in [17] it was -0.103. Besides, the figures for the composite z-score in assay [18], in [19] and in assay [20] were 0.892, 0.75 and -0.0299, respectively. The z-score in [8] was -3.02 (inactive); in assay [12] it was -2.03 (inactive); in [13], -3.18 (inactive); in assay [14], 4.07 (inactive); in [16], -0.468 (inactive).

For the compound `[N-]=[N+]=Nc1ccccc1[C@H]1OC(c2ccc(OCCCO)cc2)=N[C@@]1(CCS(=O)(=O)c1ccccc1)C(N)=O`, the composite z-score in assay [1] was 1.5; in [2], 0.449; in assay [3], 0.0797; in assay [4], 1.07; in assay [5], 0.742; in assay [6] it was 0.9. For the same compound, the composite z-score was determined as 1.34 in assay [7]; 1.04 in assay [9]; 0.111 in assay [10]; 1.01 in [11]; 2.56 in assay [15]; 0.24 in [17]. For the same compound, the values for the composite z-score in [18], in assay [19] and in assay [20] were -0.194, 0.42 and 0.401, respectively. For the same compound, the z-score in assay [8] is 3.44 (inactive); in [12] it was -0.268 (inactive); in [13], -2.33 (inactive); in assay [14], 0.372 (inactive); in assay [16], 1.36 (inactive).

On to `NC(=O)NCC#Cc1ccc2c(c1)[C@]1(C(=O)N2)[C@H](c2ccccc2OCCO)N2[C@H](c3ccccc3)[C@H](c3ccccc3)OC(=O)[C@H]2[C@@H]1C(=O)Nc1nc2ccccc2s1`, for which the composite z-score was -0.108 in assay [1]; -0.354 in [2]; -0.016 in assay [3]; 0.268 in assay [4]; 0.295 in [5]; 0.756 in [6]. Also, the composite z-score was 0.176 in assay [7]; 0.617 in assay [9]; -0.0296 in [10]; 1.24 in [11]; 2.49 in [15]; -0.0416 in assay [17]. In addition, the composite z-score in [18] is 0.288; in assay [19] it was 0.773; in assay [20], -0.178. For the same compound, the z-score is 0.169 (inactive) in assay [8]; 1.99 (inactive) in [12]; 1.61 (inactive) in assay [13]; 3.78 (inactive) in assay [14]; 1.15 (inactive) in [16].

Consider `CCCC[C@@H]1C[C@H]1[C@@H](NC(=O)C(C)(C)C)c1ccc(C(F)(F)F)cc1`, for which the composite z-score in assay [1] was 1.54; in [2], 0.466; in [3], -0.0785; in assay [4], -0.38; in assay [5], -1.36; in assay [6] it was 0.669. In addition, the composite z-score in [7] is 0.55; in [9] it was -0.347; in assay [10], 0.235; in assay [11] it was 0.648; in assay [15], 0.918; in [17], 0.0823. Moreover, the composite z-score in assay [18] is -1.46; in assay [19] it was -0.434; in [20], -0.236. The z-score was -0.571 (inactive) in assay [8]; 0.213 (inactive) in assay [12]; -2.71 (inactive) in [13]; 0.329 (inactive) in assay [14]; -1.67 (inactive) in [16].

Regarding `O=C1C[C@@](C(=O)NCC(F)(F)F)(c2ccc([N+](=O)[O-])cc2)[C@@H](c2ccc(CO)cc2I)N1C1CCCCC1`, the composite z-score in assay [1] was -0.0205; in [2], 0.95; in assay [3], -0.0257; in assay [4], 0.19; in [5], 1.46; in assay [6], 0.811. Moreover, the composite z-score in assay [7] is 1.24; in [9] it was 0.414; in assay [10], -0.0994; in assay [11], 1.55; in [15] it was 2.52; in assay [17], 0.0524. In addition, the results for the composite z-score in assay [18], in [19] and in [20] were 0.572, 1.09 and 0.0721, respectively. Moreover, the z-score in assay [8] was 0.467 (inactive); in assay [12], -0.732 (inactive); in assay [13], 0.294 (inactive); in assay [14], 1.16 (inactive); in assay [16], -0.426 (inactive).
